Experiment [1] can be described thus: NCI Yeast Anticancer Drug Screen. Data for the rad50 strain (AID 155).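 Also: 0% = growth of vehicle-only cultures of the same strain.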 As to conditions: S. cerevisiae rad50 strain growth inhibition, active compounds read high. Summed up:
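Growth of the mutant yeast was measured after compound exposure and referenced to vehicle-treated cultures.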

A short description of experiment [2]: NCI Yeast Anticancer Drug Screen. Data for the mec2-1 strain (AID 157). As to conditions: S. cerevisiae mec2-1 strain, active compounds read high. Summed up: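 Each compound was tested on mec2-1 yeast, a strain altered in DNA damage repair or cell cycle control. Growth inhibition is reported relative to vehicle.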
Experiment [3] in a line: NCI Yeast Anticancer Drug Screen. Data for the sgs1 mgt1 strain (AID 161).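 Also: 0% = growth of cultures given vehicle only.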 As to conditions: S. cerevisiae sgs1 mgt1 strain, active compounds read high. In short, it runs like this:
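Mutant yeast exposed to compound; growth scored against vehicle-only wells.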

Experiment [4] can be described thus: NCI Yeast Anticancer Drug Screen. Data for the cln2 rad14 strain (AID 165).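 Also: 0% = growth equal to vehicle treated cultures.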 As to conditions: S. cerevisiae cln2 rad14 strain, active compounds read high. In short, it runs like this: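 Test compounds were added to cln2 rad14 yeast cultures; inhibition of growth was then determined by comparison with vehicle treatment.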
Experiment [5] can be described thus: NCI Yeast Anticancer Drug Screen. Data for the bub3 strain (AID 167). As to conditions: S. cerevisiae bub3 mutant strain, active compounds read high. Summed up: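 Whole-cell yeast assay. The mutant strain was incubated with compounds, and growth inhibition was determined by comparison with vehicle-treated cells.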
Experiment [6] is described as follows: NCI Yeast Anticancer Drug Screen. Data for the mlh1 rad18 strain (AID 175). As to conditions: S. cerevisiae mlh1 rad18 strain growth inhibition, active compounds read high. Summed up: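 Inhibition values reflect reduced growth of mutant yeast versus vehicle-treated controls following compound exposure; the mutations affect DNA damage repair.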
Setting [7] is: at 5.0 µM (retest, dose inferred, filed as 0.5).
[8] abbreviates: at 50.0 µM (retest, dose inferred, filed as 5.0).

About 79,000 compounds went through this panel and 15% of them were active in at least one assay; those are over-represented in the sample as a whole. A number with no mark means an inactive call. The source made the active and inactive calls. Rule as the data show it: active = growth inhibition above about 70%; inactive = the rest.

Take `CSC(=S)n1nc(-c2ccccc2)c(N=Nc2ccc(Br)cc2)c1-c1ccccc1`: the growth inhibition in experiment [1] (setting [7]) was 6%; in experiment [1] (setting [8]) it was 14%; in experiment [1] (at 50.0 µM) it was 41%; in experiment [2] (setting [7]), 9%; in experiment [2] (setting [8]) it was 25%; in experiment [2] (at 50.0 µM), 23.9%. Moreover, the growth inhibition in experiment [3] (setting [7]) is 5%; in experiment [3] (setting [8]), 25%; in experiment [3] (at 50.0 µM) it was 6.15%; in experiment [4] (setting [7]) it was 10%; in experiment [4] (setting [8]), 4%; in experiment [4] (at 50.0 µM), 49.9%. For the same compound, the growth inhibition in experiment [5] (setting [7]) was 13%; in experiment [5] (setting [8]), 34%; in experiment [5] (at 50.0 µM) it was 0.05%; in experiment [6] (setting [7]) it was 5%; in experiment [6] (setting [8]) it was 19%; in experiment [6] (at 50.0 µM) it was -10.2%.
For `Oc1cccc2ccc(/C=C/c3ccccn3)nc12`, the growth inhibition was 1% in experiment [1] (setting [7]); 98% (active) in experiment [1] (setting [8]); 97.4% (active) in experiment [1] (at 50.0 µM); 2% in experiment [2] (setting [7]); 97% (active) in experiment [2] (setting [8]); 97.2% (active) in experiment [2] (at 50.0 µM). Also, the growth inhibition in experiment [3] (setting [7]) is -6%; in experiment [3] (setting [8]) it was 98% (active); in experiment [3] (at 50.0 µM), 98.2% (active); in experiment [4] (setting [7]), -3%; in experiment [4] (setting [8]), 96% (active); in experiment [4] (at 50.0 µM), 95% (active). Also, the growth inhibition in experiment [5] (setting [7]) was -2%; in experiment [5] (setting [8]) it was 98% (active); in experiment [5] (at 50.0 µM), 97.1% (active); in experiment [6] (setting [7]), 2%; in experiment [6] (setting [8]), 98% (active); in experiment [6] (at 50.0 µM), 98.5% (active).
With `CN(C)C(=S)/N=c1\ss/c(=N\C(=S)N(C)C)n1-c1ccc(Cl)cc1`, the growth inhibition is 9% in experiment [1] (setting [7]); 9% in experiment [1] (setting [8]); 94.2% (active) in experiment [1] (at 50.0 µM); 14% in experiment [2] (setting [7]); -7% in experiment [2] (setting [8]); 92.1% (active) in experiment [2] (at 50.0 µM). Also, the growth inhibition in experiment [3] (setting [7]) is 7%; in experiment [3] (setting [8]), 13%; in experiment [3] (at 50.0 µM), 95.7% (active); in experiment [4] (setting [7]) it was 5%; in experiment [4] (setting [8]), -10%; in experiment [4] (at 50.0 µM), 72.3% (active). Moreover, the growth inhibition in experiment [5] (setting [7]) is 3%; in experiment [5] (setting [8]), -2%; in experiment [5] (at 50.0 µM) it was 90% (active); in experiment [6] (setting [7]), 8%; in experiment [6] (setting [8]), 29%; in experiment [6] (at 50.0 µM) it was 96.2% (active).
On to `CCOC(=O)c1ccc(-c2cccs2)n1C`, for which the growth inhibition is -14% in experiment [1] (setting [7]); 6% in experiment [1] (setting [8]); 65.9% in experiment [1] (at 50.0 µM); -1% in experiment [2] (setting [7]); -6% in experiment [2] (setting [8]); 43.8% in experiment [2] (at 50.0 µM). Also, the growth inhibition in experiment [3] (setting [7]) was -12%; in experiment [3] (setting [8]) it was -3%; in experiment [3] (at 50.0 µM) it was 61.9%; in experiment [4] (setting [7]), 28%; in experiment [4] (setting [8]) it was 0%; in experiment [4] (at 50.0 µM) it was 23.4%. The growth inhibition in experiment [5] (setting [7]) was -12%; in experiment [5] (setting [8]), 1%; in experiment [5] (at 50.0 µM), 67.8%; in experiment [6] (setting [7]) it was -9%; in experiment [6] (setting [8]), -1%; in experiment [6] (at 50.0 µM) it was 43.2%.
For the compound `O=C1OC(c2ccccc2)(c2ccc(-c3ccc(O)cc3)cc2)c2ccccc21` (configuration not stated), the growth inhibition in experiment [1] (setting [7]) is 6%; in experiment [1] (setting [8]), 95% (active); in experiment [1] (at 50.0 µM) it was 95.6% (active); in experiment [2] (setting [7]), 3%; in experiment [2] (setting [8]), 97% (active); in experiment [2] (at 50.0 µM), 97.6% (active). For the same compound, the growth inhibition was -1% in experiment [3] (setting [7]); 97% (active) in experiment [3] (setting [8]); 96.8% (active) in experiment [3] (at 50.0 µM); 6% in experiment [4] (setting [7]); 96% (active) in experiment [4] (setting [8]); 95.3% (active) in experiment [4] (at 50.0 µM). Besides, the growth inhibition was 8% in experiment [5] (setting [7]); 96% (active) in experiment [5] (setting [8]); 95.8% (active) in experiment [5] (at 50.0 µM); 7% in experiment [6] (setting [7]); 96% (active) in experiment [6] (setting [8]); 96.7% (active) in experiment [6] (at 50.0 µM).
Turning to `Cc1cc(=O)c2c(ccc3cc4ccccc4cc32)[nH]1`, the growth inhibition in experiment [1] (setting [7]) was -6%; in experiment [1] (setting [8]) it was 41%; in experiment [1] (at 50.0 µM), 66.8%; in experiment [2] (setting [7]) it was 0%; in experiment [2] (setting [8]), 58%; in experiment [2] (at 50.0 µM) it was 38.1%. The growth inhibition was -16% in experiment [3] (setting [7]); 54% in experiment [3] (setting [8]); 45.8% in experiment [3] (at 50.0 µM); -5% in experiment [4] (setting [7]); 17% in experiment [4] (setting [8]); 43.8% in experiment [4] (at 50.0 µM). In addition, the growth inhibition was -7% in experiment [5] (setting [7]); 22% in experiment [5] (setting [8]); 39.6% in experiment [5] (at 50.0 µM); 14% in experiment [6] (setting [7]); 49% in experiment [6] (setting [8]); 59.1% in experiment [6] (at 50.0 µM).
Take `COc1ccc2nccc(C(=O)CBr)c2c1`: the growth inhibition is 24% in experiment [1] (setting [7]); 23% in experiment [1] (setting [8]); 92% (active) in experiment [1] (at 50.0 µM); 32% in experiment [2] (setting [7]); -5% in experiment [2] (setting [8]); 93% (active) in experiment [2] (at 50.0 µM). For the same compound, the growth inhibition was 61% in experiment [3] (setting [7]); 20% in experiment [3] (setting [8]); 97.4% (active) in experiment [3] (at 50.0 µM); -1% in experiment [4] (setting [7]); 10% in experiment [4] (setting [8]); 31.3% in experiment [4] (at 50.0 µM). In addition, the growth inhibition in experiment [5] (setting [7]) was 13%; in experiment [5] (setting [8]) it was 34%; in experiment [5] (at 50.0 µM), 97.2% (active); in experiment [6] (setting [7]), 31%; in experiment [6] (setting [8]), 37%; in experiment [6] (at 50.0 µM), 96.6% (active).
Take `CCOC(=O)C(C(=O)O)(C(c1ccccc1)c1ccccc1)C(c1ccccc1)c1ccccc1`: the growth inhibition was 97% (active) in experiment [1] (setting [7]); 98% (active) in experiment [1] (setting [8]); 98.5% (active) in experiment [1] (at 50.0 µM); 100% (active) in experiment [2] (setting [7]); 100% (active) in experiment [2] (setting [8]); 99.5% (active) in experiment [2] (at 50.0 µM). In addition, the growth inhibition in experiment [3] (setting [7]) is 98% (active); in experiment [3] (setting [8]), 99% (active); in experiment [3] (at 50.0 µM), 98.4% (active); in experiment [4] (setting [7]), 98% (active); in experiment [4] (setting [8]) it was 99% (active); in experiment [4] (at 50.0 µM), 98.9% (active). The growth inhibition is 98% (active) in experiment [5] (setting [7]); 98% (active) in experiment [5] (setting [8]); 98.3% (active) in experiment [5] (at 50.0 µM); 99% (active) in experiment [6] (setting [7]); 99% (active) in experiment [6] (setting [8]); 99% (active) in experiment [6] (at 50.0 µM).
Turning to `CC(C)C(Br)CC/C(CBr)=C(\Cl)CCl` (configuration not stated), the growth inhibition was 24% in experiment [1] (setting [7]); 99% (active) in experiment [1] (setting [8]); 87% (active) in experiment [1] (at 50.0 µM); 21% in experiment [2] (setting [7]); 99% (active) in experiment [2] (setting [8]); 85.1% (active) in experiment [2] (at 50.0 µM). The growth inhibition was 13% in experiment [3] (setting [7]); 99% (active) in experiment [3] (setting [8]); 92.5% (active) in experiment [3] (at 50.0 µM); 17% in experiment [4] (setting [7]); 98% (active) in experiment [4] (setting [8]); 90.2% (active) in experiment [4] (at 50.0 µM). For the same compound, the growth inhibition in experiment [5] (setting [7]) is 30%; in experiment [5] (setting [8]), 99% (active); in experiment [5] (at 50.0 µM) it was 92.2% (active); in experiment [6] (setting [7]) it was 17%; in experiment [6] (setting [8]), 99% (active); in experiment [6] (at 50.0 µM), 56.4%.

(Values after PubChem BioAssay (NCI).)
